High-throughput results deposited in PubChem BioAssay by The Scripps Research Institute Molecular Screening Center.
TTR transcr act: increases transthyretin transcription | SH-SY5Y TTR promoter Gaussia luciferase, luminescence; 100% = recombinant luciferase protein wells | activation, % at 16.7 µM | 92,000 compounds, 1.3% hits;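 active means activation above the mean of all tested compounds plus 3 SD, cut at about 9.5% in these data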;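 further: cells exposed to compounds for one day before reading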
HuH7 TTR inh: counter-screen for TTR activators: TTR transcription inhibitors in HuH7 cells. shares compounds with TTR transcr act. HuH7 TTR promoter-Gaussia luciferase reporter, luminescence. inhibition, % at 16.7 µM. 1,100 compounds, 4% hits;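 active means average inhibition above the solvent-only control wells' mean plus 3 SD, cut at about 15% in these data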;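 further: inhibitors lower well luminescence so higher value means more inhibition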
TTR up confirm: human TTR transcription activation, confirmation; shares compounds with TTR transcr act; activation, % at 16.7 µM; SHSY5Y TTR promoter Gaussia luciferase, luminescence; 100% = purified Lucia enzyme wells, no cells; 1,100 tested, under 10 active;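 active means mean activation above a set limit taken from the earlier primary screen, cut at about 11% in these data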
A number is an active result. This excerpt belongs to a sample that is enriched for hits.

Screening CCCCCCCC(=O)N[C@H]1CC[C@@]23CCCN2C(=O)CCC[C@H]3[C@H]1CCC returned TTR transcr act inactive.
Screening Cc1ccc([C@H]2C[C@]34CN(Cc5ccccc5)S(=O)(=O)[C@H]3C[C@H]2O4)cc1 returned TTR transcr act inactive.
`CC(C)CCN1C(=O)COc2ccccc2C1c1nnnn1-c1ccc2c(c1)OCCO2` (centres undefined) gave TTR transcr act inactive.
Screening O=C(CCC1CCN(C(=O)c2cc(C(F)(F)F)ccc2Cl)CC1)NC1CC1 returned TTR transcr act 17, HuH7 TTR inh inactive and TTR up confirm inactive.
`O=S1(=O)c2ccc(N3CC[C@@H](O)C3)cc2OCCCN1C1CC1` gave TTR transcr act inactive.
C[C@H]1CN([C@@H](C)CO)S(=O)(=O)c2ccc(Br)cc2O[C@@H]1CN(C)C(=O)C1CCOCC1 was read as TTR transcr act 24, HuH7 TTR inh inactive and TTR up confirm inactive.
Screening CCCC1CCC2(CC1)CCC2OC(=O)Nc1ccc(F)cc1 (centres undefined) returned TTR transcr act inactive.
For O=C(NC1CCCCN(Cc2ccc(Cl)cc2)C1=O)c1ccc(COc2ccccc2)cc1 (centres undefined) the results were TTR transcr act inactive.
For O=C(NCc1ccccc1)C1c2ccccc2OCC(=O)N1Cc1ccc2c(c1)OCO2 (centres undefined) the results were TTR transcr act inactive.
For Cc1cc(C)n(CC2CC(=O)N(c3ccc(Cl)cc3)C2=O)n1 (centres undefined) the results were TTR transcr act inactive.
Screening COC(=O)[C@]12C[C@H](CC(=O)NCCc3ccccc3OC)C(=O)N(CCc3ccc(OC)c(OC)c3)C1=C[C@H](COCc1ccccc1)O[C@@H]2C returned TTR transcr act inactive.
O=C(CN1C(=O)NC2(CCCC2)C1=O)Nc1ccccc1N1CCCC1 was read as TTR transcr act inactive.
Screening Cc1ccc(CN2CCCCC(NC(=O)c3ccc4ccccc4c3)C2=O)cc1 (centres undefined) returned TTR transcr act inactive.
O=S1(=O)c2c(cccc2N2CC[C@@H](O)C2)O[C@@H]2CCN1C2 was read as TTR transcr act inactive.
Screening O=C/C(=C\Nc1ccccn1)c1nc2ccccc2o1 returned TTR transcr act 11, HuH7 TTR inh 25 and TTR up confirm inactive.
COC(=O)[C@]12C[C@H](CC(=O)N3CCCCC3)C(=O)N(Cc3cccc4ccccc34)C1=C[C@H](C(C)C)O[C@@H]2C1CC1 was read as TTR transcr act inactive.
CCN(C(=O)[C@@H](C1CC1)[C@@H](O)c1ccc(C(C)=O)cc1)c1ccccc1 was read as TTR transcr act inactive.
For Nc1cc(C(=O)OCC(=O)NNC(=O)c2ccccc2F)ccc1Cl the results were TTR transcr act inactive.
COC(=O)C1CN(CCO)CCS(=O)(=O)N1Cc1cn(Cc2ccccc2Br)nn1 (centres undefined) was read as TTR transcr act inactive.
For O=C(O)CCN1C(=O)/C(=C/c2ccc(F)cc2F)SC1=S the results were TTR transcr act inactive.
For COc1ccc(CNc2ncnc3cc(Cl)ccc23)cc1 the results were TTR transcr act inactive.
Screening O=C(Nc1ccc(Br)cc1)OC1CC2CC1[C@H]1CCCCN1[C@H]2Cc1ccccc1 (some centres undefined) returned TTR transcr act inactive.
For CC1CCC2(CC1)CCC2NCc1ccc(Cl)c(Cl)c1 (centres undefined) the results were TTR transcr act inactive.
For O=C(c1ccccc1Cl)N1N=C(c2cccs2)CC1c1cccc(O)c1 (centres undefined) the results were TTR transcr act inactive.
Screening COC(=O)c1ccc(Cn2nc(C)cc2C)cc1 returned TTR transcr act inactive.
For C[C@H]1[C@@H](N(C)Cc2cccs2)CC[C@@]23CCCN2C(=O)CCC[C@@H]13 the results were TTR transcr act inactive.
For Cc1csc(NC(=O)CCNS(=O)(=O)c2ccc3c(c2)c(=O)n(C)c(=O)n3C)n1 the results were TTR transcr act inactive.
For Cc1cc(NC(=O)C2CC2)ncc1NC(=O)c1ccccn1 the results were TTR transcr act inactive.
Screening COc1cc2c(cc1OC)C(c1cccnc1)CC(=O)N2 (centres undefined) returned TTR transcr act inactive.
`Cc1cccc(C(=O)N[C@H]2CC[C@@]34CCCN3C(=O)CCC[C@H]4[C@H]2C)c1` gave TTR transcr act inactive.
For O=C(CCCCC(=O)OCC1CCCO1)OCC1CCCO1 (centres undefined) the results were TTR transcr act inactive.
CCN(C(=O)c1c(C)noc1C)c1c(N)n(Cc2ccccc2)c(=O)[nH]c1=O was read as TTR transcr act inactive.
`O=c1c2ccc(F)cc2nc2sc(Nc3ccc4c(c3)CCC4)nn12` gave TTR transcr act inactive.
Screening Fc1ccc(Cn2ccc3ccc(-c4ccc5ccn(Cc6ccc(F)cc6F)c5c4)cc32)c(F)c1 returned TTR transcr act inactive.
COc1ccc(-c2nc3c(C)cc(Br)cn3c2Cc2cccc(Cl)c2)cc1OC was read as TTR transcr act inactive.
Screening C[C@H]1C2CC(OC(=O)Nc3ccc(C(F)(F)F)cc3)C(C2)[C@H]2CCCCN21 (some centres undefined) returned TTR transcr act inactive.
CCC(=O)Nc1cnc(NC(=O)c2cccc(F)c2)cc1C was read as TTR transcr act inactive.
CCN1C(=O)c2cccc3c(NC(=O)c4ccc(S(=O)(=O)N(C)C)cc4)ccc1c23 was read as TTR transcr act 9.9, HuH7 TTR inh inactive and TTR up confirm inactive.
`CCOC(=O)c1cccc(NC(=O)CCc2nc(-c3ccccc3F)no2)c1` gave TTR transcr act inactive.
`COc1cccc(SCc2noc(C(=O)NCCC(C)C)c2C(=O)NCCC(C)C)c1` gave TTR transcr act inactive.
Screening CCCC1CCC2(CC1)CCC2OC(=S)Nc1ccccc1C(F)(F)F (centres undefined) returned TTR transcr act inactive.
COc1ccc(/C=C/C(=O)OCC(=O)c2ccc3c(c2)NC(=O)CO3)c(OC)c1 was read as TTR transcr act inactive.
For Cc1ccccc1CC(=O)N1CCCC(CCC(=O)N2CCN(c3ccccn3)CC2)C1 (centres undefined) the results were TTR transcr act 11, HuH7 TTR inh inactive and TTR up confirm inactive.
Screening O=C(NC1CCCCN(Cc2ccc(Cl)cc2)C1=O)c1cccc2nsnc12 (centres undefined) returned TTR transcr act inactive.
For O=C(c1cc(-c2ccccc2)nn1CC1CC(c2cccnc2)=NO1)N1CCOCC1 (centres undefined) the results were TTR transcr act inactive.
`COc1ccc(-c2noc(CCC(=O)Nc3nc4ccccc4s3)n2)cc1` gave TTR transcr act inactive.
For O=C(OCC#CCSc1nnc(-c2cccc3ccccc23)o1)c1ccc(F)nc1 the results were TTR transcr act inactive.
For Cc1cc(NC(=O)C2CCCCC2)ncc1NC(=O)c1ccccn1 the results were TTR transcr act 14, HuH7 TTR inh inactive and TTR up confirm inactive.
`COc1ccc(Cl)cc1NC(=O)c1cc(-c2ccccc2)on1` gave TTR transcr act 12, HuH7 TTR inh inactive and TTR up confirm inactive.
CC(C)C(NC(=O)[C@H](Cc1ccc(O)cc1)NC(=O)OC(C)(C)C)P(=O)(O)OC(Cc1ccccc1)C(=O)O (some centres undefined) was read as TTR transcr act inactive.
Screening O=C(NCC1CCCO1)c1ccc2c(=O)n(Cc3ccc(Cl)cc3)c(=S)[nH]c2c1 (centres undefined) returned TTR transcr act inactive.
For COCCN=C1S/C(=C\c2cc(C)n(-c3ccc(F)cc3F)c2C)C(=O)N1C the results were TTR transcr act inactive.
For C[C@H]1[C@@H](NC(=O)Cc2ccsc2)CC[C@@]23CCCN2C(=O)CCC[C@@H]13 the results were TTR transcr act inactive.
O=C(O)c1cc(-c2ccccc2)nn1CC1CC(c2cccnc2)=NO1 (centres undefined) was read as TTR transcr act 15, HuH7 TTR inh inactive and TTR up confirm inactive.
`COc1c(C(C)(C)C)cc(S(=O)(=O)N2c3ccccc3C[C@H]2C)cc1C(C)(C)C` gave TTR transcr act inactive.
